Data from the supplement of paper PMC4894684.
Structures can show the parent of a compound that is named as a salt. ± gives the standard deviation of the averaged measurements.

What follows are compounds tested on Toxoplasma gondii RH (in HFF) (assay: parasite growth relative to the screen mean (all compounds = 100%); higher = less inhibition of parasite growth). Conditions: 5 µM; 72 h; oxygen 21 %.
How it was run: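 RH β-Gal–GFP Toxoplasma at MOI 1:5 was used to infect confluent human foreskin fibroblasts in 96-well plates within 2 h of pin-transferring compounds to 5 µM final. After 72 h at 21% O2, parasite number was determined by CPRG β-Gal assay against standard curves on the same plate. Growth is relative to the screen mean and averaged over two screens, with all compounds = 100%.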
Work on `O=C(O)CCc1ccc(NCc2cccc(Oc3ccccc3)c2)cc1` yielded a parasite growth of 198 ± 12%. `CN1CCN2c3ncccc3Cc3ccccc3C2C1` (centres undefined) [Mirtazepine] was tested, and the parasite growth was 92.3 ± 34%. For `S=C(S)N1CCCC1` [Pyrrolidinedithiocarbamate ammonium], the parasite growth was < 0%. With `CN(CC[C@@H](Oc1ccc(-c2ccccc2)cc1)c1ccc(F)cc1)CC(=O)O` [ALX 5407 hydrochloride] the parasite growth was 136 ± 5.8%. `COc1ccc2[nH]c(I)c(CCNC(C)=O)c2c1` [2-Iodomelatonin] showed a parasite growth of 106 ± 4.9%. For `CCOc1cc(C(=O)Nc2ccc(Cl)c(-c3nc4ccccc4[nH]3)c2)cc(OCC)c1OCC`, the parasite growth was 23.3 ± 3.9%. In the case of `Nc1cc(N2CCCCC2)nc(N)[n+]1[O-]` [Minoxidil], the parasite growth is reported as 111 ± 13%. `N[C@H](C(=O)O)c1ccc(C(=O)O)c(O)c1` [(S)-4-Carboxy-3-hydroxyphenylglycine] gave a parasite growth of 143 ± 25%. `COc1ccc([C@H]2CNC(=O)C2)cc1OC1CCCC1` [(S)-(+)-Rolipram] showed a parasite growth of 116 ± 30%. `CC1=C(/C=C/C(C)=C/C=C/C(C)=C/C(=O)O)C(C)(C)CCC1` [Retinoic acid] gave a parasite growth of 85 ± 12%. `CCC(=O)NC1Cc2ccccc2C(c2ccccc2)C1` (centres undefined) showed a parasite growth of 73.8 ± 18%. `CC(C)(C)[N+]([O-])=Cc1ccc(S(=O)(=O)O)cc1S(=O)(=O)O` gave a parasite growth of 86.3 ± 26%. `O=C(c1ccc(F)cc1)C1CCN(CCCCc2ccccc2)CC1` [4-(4-Fluorobenzoyl)-1-(4-phenylbutyl)-piperidine oxalate] was tested, and the parasite growth was 110 ± 7.6%. With `CN1CCN(C(=O)c2nc3ccc(Cl)cc3[nH]2)CC1` the parasite growth was 133 ± 14%. Work on `Cc1c(OCC(F)(F)F)ccnc1C[S+]([O-])c1nc2ccccc2[nH]1` (centres undefined) [Lansoprazole] yielded a parasite growth of 124 ± 9.3%. `O=C(O)C1(C(=O)O)CCC1.[NH2-].[NH2-].[Pt+2]` [Carboplatin] was tested, and the parasite growth was 136 ± 19%. `CNC(=O)[C@H]1O[C@@H](n2cnc3c(NCc4cccc(I)c4)ncnc32)[C@H](O)[C@@H]1O` gave a parasite growth of 117 ± 14%. `CN1CCc2cc(Cl)c(O)cc2[C@@H](c2ccccc2)C1` showed a parasite growth of 120 ± 46%. Compound `O=C(O)CCC/C=C\CC1C(O)CC(O)C1/C=C/C(O)COc1cccc(Cl)c1` (racemic) [(±)-Cloprostenol sodium salt] has a parasite growth of 121 ± 15%. In the case of `O=C(CCCN1CCC(O)(c2ccc(Cl)cc2)CC1)c1ccc(F)cc1` [Haloperidol hydrochloride], the parasite growth is reported as 134 ± 39%. `CN1CCC[C@@H]1Cc1c[nH]c2ccc(CCS(=O)(=O)c3ccccc3)cc12` [Eletriptan hydrobromide] gave a parasite growth of 126 ± 18%. `COc1cc(N)c(Cl)cc1C(=O)OCCCN1CCCCC1` was tested, and the parasite growth was 109 ± 2.2%. `CCc1nn(CCCN2CCN(c3cccc(Cl)c3)CC2)c(=O)n1CCOc1ccccc1` [Nefazodone hydrochloride] gave a parasite growth of 139 ± 7.4%. With `COC(=O)[C@@H]1[C@H]2C[C@H]3c4[nH]c5ccccc5c4CCN3C[C@@H]2CC[C@@H]1O` [Yohimbine hydrochloride] the parasite growth was 184 ± 33%. Work on `FC(F)(F)c1cccc(-c2noc(-c3cc(-c4ccccc4)c(C(F)(F)F)s3)n2)c1` yielded a parasite growth of 109 ± 44%. `O=[N+]([O-])c1cccc2c[nH]nc12` was tested, and the parasite growth was 97.2 ± 10%. For `CCC1=C(C)CN(C(=O)NCCc2ccc(S(=O)(=O)NC(=O)N[C@H]3CC[C@H](C)CC3)cc2)C1=O` [Glimepiride], the parasite growth was 149 ± 43%. `O=C(O)Cc1ccc(OCCNC[C@H](O)c2ccccc2)cc1` [ZD 2079 hydrochloride] was tested, and the parasite growth was 119 ± 12%. With `CCCCCCCC/C=C\CCCCCCCC(=O)NCc1ccc(O)c(OC)c1` [Olvanil] the parasite growth was 155 ± 38%. Compound `CC(=O)N(O)[C@@H]1c2cc(C#N)ccc2OC(C)(C)[C@H]1O` has a parasite growth of 92.8 ± 30%. `N=C(N)SCCc1c[nH]cn1` [Imetit dihydrobromide] was tested, and the parasite growth was 91.9 ± 21%. `COc1cc(C[C@H]2C(=O)OC[C@@H]2Cc2ccc(OC)c(OC)c2)ccc1O` [Arctigenin] showed a parasite growth of 125 ± 10%. With `O=C1NC(=O)C(c2ccccc2[N+](=O)[O-])=C1Nc1ccc(O)c(Cl)c1` the parasite growth was 155 ± 3.7%. In the case of `O=S(=O)(NCCNC/C=C/c1ccc(Br)cc1)c1cccc2cnccc12` [H 89 dihydrochloride], the parasite growth is reported as 26.2 ± 27%. Compound `CCCn1c(=O)c2[nH]c(C3CCCC3)nc2n(CCC)c1=O` has a parasite growth of 103 ± 7%. For `CC1=C(C(=O)OCCN(Cc2ccccc2)c2ccccc2)C(c2cccc([N+](=O)[O-])c2)C(P2(=O)OCC(C)(C)CO2)=C(C)N1` (centres undefined) [Efonidipine hydrochloride monoethanolate], the parasite growth was 58 ± 3.9%. `OC[C@H]1O[C@@H](n2cnc3c(NC4CCCC4)ncnc32)[C@H](O)[C@@H]1O` [N6-Cyclopentyladenosine] gave a parasite growth of 77.4 ± 7.7%. In the case of `Cc1cccc(C#Cc2ccccc2)n1` [MPEP hydrochloride], the parasite growth is reported as 101 ± 37%. `c1ccc(-c2n[nH]c3c2oc2ccccc23)cc1` showed a parasite growth of 103 ± 32%.
